Results filed as inconclusive are left out. Entries that show only a call come without a potency. Calls of active or inactive are those of the source. Unless noted, the call rests on the fitted dose curve.
Test: qHTS assay for small molecule agonists of the antioxidant response element (ARE) signaling pathway - cell viability counter screen (AID 743203); further: nearly all actives have a fitted effect of over 55% in size
Conditions: ARE-bla HepG2 viability, CellTiter-Glo luminescence, 16 h; series mostly up to 73.3 µM
In short: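 Seeded at 2,000 cells/well, ARE-bla HepG2 cells were incubated 5 hrs before compound addition. After 16 hrs of treatment at 37C with 5% CO2, CellTiter-Glo reagent was added and luminescence read 30 min later.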

SMILES	Potency	viability change, negative = cytotoxic
CC(CN)CCCN (stereo unspecified)	inactive	
CCN(CCO)CCCC(C)Nc1ccnc2cc(Cl)ccc12 (stereo unspecified)		-9.02% [at 8.36 µM] (inactive)
CC(C)(C)c1cc(CO)cc(C(C)(C)C)c1O	inactive	
CC(=O)O[C@H]1C[C@@H]2CC[C@@H]3[C@H](CC[C@@]4(C)[C@H]3C[C@H]([N+]3(C)CCCCC3)[C@@H]4OC(C)=O)[C@@]2(C)C[C@@H]1N1CCCCC1	inactive	
CC(C)CCCC(C)CCO (stereo unspecified)	inactive	
CC(=O)NCCCS(=O)(=O)O	inactive	
CCCCC(CC)(CO)CO	inactive	
N#CCCNCCC#N	inactive	
CCCCOC(=O)c1ccccc1C(=O)OCC(CC)CCCC (stereo unspecified)	inactive	
CCOc1ccc2[nH]cc(C(=O)NCc3ccccc3)c(=O)c2n1	inactive	
CC(=O)Nc1ccc(/C=N/NC(N)=S)cc1	inactive	
CCCCCCCCC(CO)CCCCCC (stereo unspecified)	inactive	
CCCC[C@H]1CN(CC2CCOCC2)C(=O)OC12CCN(C1(C)CCN(C(=O)c3c(C)ncnc3C)CC1)CC2	inactive	
CCCCOC(O)CC (stereo unspecified)	inactive	
O=C1CCCCCO1	inactive	
CC(=O)OCCc1ccccc1	inactive	
CCCCc1cc2ccccc2c(OCCN(C)C)n1	inactive	
O=c1[nH]cnc2ccccc12	inactive	
CN1CCC[C@@H]1c1cccnc1	inactive	
COCCOCCOCCOCCOC	inactive	

SMILES	Potency	viability change, negative = cytotoxic
CC(C)c1ccccc1C(C)C	inactive	
N#CCc1cccc(C(F)(F)F)c1	inactive	
Nc1nc(N)c(-c2ccccc2)s1	inactive	
CNS(=O)(=O)Cc1ccc2[nH]cc(CCN(C)C)c2c1	inactive	
O=C(O)C1CCC(C(=O)O)CC1 (stereo unspecified)	inactive	
C=C(C)C(=O)OC(C)C	inactive	
COC(Cc1ccccc1)OC	inactive	
O=C(O)/C=C/c1cnc[nH]1	inactive	
CCN1CCC[C@H]1CNC(=O)c1c(OC)ccc(Br)c1OC	inactive	
N[C@H]1C(O)O[C@H](CO)[C@H](O)[C@@H]1O (stereo partly specified)	inactive	
CC(C)(C)c1cc(CCC(=O)OCC(COC(=O)CCc2cc(C(C)(C)C)c(O)c(C(C)(C)C)c2)(COC(=O)CCc2cc(C(C)(C)C)c(O)c(C(C)(C)C)c2)COC(=O)CCc2cc(C(C)(C)C)c(O)c(C(C)(C)C)c2)cc(C(C)(C)C)c1O	inactive	
CCOC(=O)CC(=O)c1cc(F)c(Cl)nc1Cl	inactive	
CCN(CC)C(C)=O	inactive	
C=CCCCCCC	inactive	
COC(=O)C(C)=O	inactive	
Oc1ccc(Sc2ccc(O)cc2)cc1	inactive	
C=C(C)C(=O)OCCOc1ccccc1	inactive	
Cc1cccc(OCCOc2cccc(C)c2)c1	inactive	
CC(C)NCC(O)COc1ccc(CC(N)=O)cc1 (stereo unspecified)	inactive	

Test: qHTS assay for small molecule activators of the heat shock response signaling pathway - cell viability counter screen (AID 743209; active means well fitted cell-killing curve with a large enough effect in the repeat runs; further: nearly all actives have a fitted effect of over 50% in size)
Conditions: HSE-bla HeLa viability, CellTiter-Glo luminescence, 5 h; series mostly up to 62.6 µM
In short: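 First, HSE-bla HeLa cells were seeded at 1500 cells/well and kept overnight at 37 C. Next, compounds were pinned in and incubated 5 h. After the FRET substrate step, CellTiter-Glo was added and luminescence read 30 min later.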

SMILES	Potency	activity change, negative = cytotoxicity
CC(CN)CCCN (stereo unspecified)	inactive	
CCN(CCO)CCCC(C)Nc1ccnc2cc(Cl)ccc12 (stereo unspecified)		-18.6% [at 5.95 µM] (inactive)
CC(C)(C)c1cc(CO)cc(C(C)(C)C)c1O	inactive	
CC(C)CCCC(C)CCO (stereo unspecified)	inactive	
CC(=O)NCCCS(=O)(=O)O	inactive	
CCCCC(CC)(CO)CO	inactive	
N#CCCNCCC#N	inactive	
CCOc1ccc2[nH]cc(C(=O)NCc3ccccc3)c(=O)c2n1	inactive	
CC(=O)Nc1ccc(/C=N/NC(N)=S)cc1	inactive	
CCCCCCCCC(CO)CCCCCC (stereo unspecified)	inactive	
CCCC[C@H]1CN(CC2CCOCC2)C(=O)OC12CCN(C1(C)CCN(C(=O)c3c(C)ncnc3C)CC1)CC2	inactive	
CCCCOC(O)CC (stereo unspecified)	inactive	
O=C1CCCCCO1	inactive	
CC(=O)OCCc1ccccc1	inactive	
CCCCc1cc2ccccc2c(OCCN(C)C)n1	inactive	
O=c1[nH]cnc2ccccc12	inactive	
CN1CCC[C@@H]1c1cccnc1	inactive	
COCCOCCOCCOCCOC	inactive	

SMILES	Potency	activity change, negative = cytotoxicity
CC(C)c1ccccc1C(C)C	inactive	
N#CCc1cccc(C(F)(F)F)c1	inactive	
Nc1nc(N)c(-c2ccccc2)s1	inactive	
CNS(=O)(=O)Cc1ccc2[nH]cc(CCN(C)C)c2c1	inactive	
O=C(O)C1CCC(C(=O)O)CC1 (stereo unspecified)	inactive	
C=C(C)C(=O)OC(C)C	inactive	
COC(Cc1ccccc1)OC	inactive	
O=C(O)/C=C/c1cnc[nH]1	inactive	
CCN1CCC[C@H]1CNC(=O)c1c(OC)ccc(Br)c1OC	inactive	
CC(C)(C)c1cc(CCC(=O)OCC(COC(=O)CCc2cc(C(C)(C)C)c(O)c(C(C)(C)C)c2)(COC(=O)CCc2cc(C(C)(C)C)c(O)c(C(C)(C)C)c2)COC(=O)CCc2cc(C(C)(C)C)c(O)c(C(C)(C)C)c2)cc(C(C)(C)C)c1O	inactive	
CCOC(=O)CC(=O)c1cc(F)c(Cl)nc1Cl	inactive	
CCN(CC)C(C)=O	inactive	
C=CCCCCCC	inactive	
COC(=O)C(C)=O	inactive	
Oc1ccc(Sc2ccc(O)cc2)cc1	inactive	
C=C(C)C(=O)OCCOc1ccccc1	inactive	
CC(C)NCC(O)COc1ccc(CC(N)=O)cc1 (stereo unspecified)	inactive	

Test: qHTS assay for small molecule activators of the heat shock response signaling pathway (AID 743210; active means well fitted activation curve with a large enough effect in the signal ratio in the repeat runs, with a control signal flat, not every such curve was filed as active; the % refers to the signal ratio)
Conditions: HeLa HSE-bla reporter, beta-lactamase ratio, 5 h; series mostly up to 62.6 µM
In short: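 HSE-bla HeLa cells (beta-lactamase reporter under heat shock response elements) were exposed to compounds for 5 h at 37 C, then loaded with LiveBLAzer B/G FRET substrate for 2.5 h at room temperature before fluorescence reading.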

SMILES	outcome	activation
CC(CN)CCCN (stereo unspecified)	inactive	
CCN(CCO)CCCC(C)Nc1ccnc2cc(Cl)ccc12 (stereo unspecified)		-0.125% [at 5.95 µM] (inactive)
CC(C)(C)c1cc(CO)cc(C(C)(C)C)c1O	inactive	
CC(=O)O[C@H]1C[C@@H]2CC[C@@H]3[C@H](CC[C@@]4(C)[C@H]3C[C@H]([N+]3(C)CCCCC3)[C@@H]4OC(C)=O)[C@@]2(C)C[C@@H]1N1CCCCC1	inactive	
CC(=O)NCCCS(=O)(=O)O	inactive	
CCCCC(CC)(CO)CO	inactive	
N#CCCNCCC#N	inactive	
CCCCOC(=O)c1ccccc1C(=O)OCC(CC)CCCC (stereo unspecified)	inactive	
CC(=O)Nc1ccc(/C=N/NC(N)=S)cc1	inactive	
CCCCOC(O)CC (stereo unspecified)	inactive	
CCCCc1cc2ccccc2c(OCCN(C)C)n1	inactive	
Nc1nc(N)c(-c2ccccc2)s1	inactive	
O=C(O)C1CCC(C(=O)O)CC1 (stereo unspecified)	inactive	
COC(Cc1ccccc1)OC	inactive	
O=C(O)/C=C/c1cnc[nH]1	inactive	
N[C@H]1C(O)O[C@H](CO)[C@H](O)[C@@H]1O (stereo partly specified)	inactive	
CC(C)(C)c1cc(CCC(=O)OCC(COC(=O)CCc2cc(C(C)(C)C)c(O)c(C(C)(C)C)c2)(COC(=O)CCc2cc(C(C)(C)C)c(O)c(C(C)(C)C)c2)COC(=O)CCc2cc(C(C)(C)C)c(O)c(C(C)(C)C)c2)cc(C(C)(C)C)c1O	inactive	
CCOC(=O)CC(=O)c1cc(F)c(Cl)nc1Cl	inactive	
CCN(CC)C(C)=O	inactive	
COC(=O)C(C)=O	inactive	
Cc1cccc(OCCOc2cccc(C)c2)c1	inactive	
CC(C)NCC(O)COc1ccc(CC(N)=O)cc1 (stereo unspecified)	inactive	

Source: PubChem BioAssay (Tox21)
